# Screens (PubChem BioAssay)
# Sampled rows, rich in hits. Any-hit rate of the full collection: about 15%.
# VP16 counter – Gal4-VP16 reporter inhibition counter-screen; hit rate 3.5% among 310,000; Drosophila S2 Gal4-VP16 UAS-luciferase, luminescence, 20 h; AID 2546; Potency, µM (highest dose often 53.6 µM), hits mostly inhibitors;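 also: Gal4-VP16 expression switched on by copper sulfate through the metallothionein promoter; nearly all actives have a fitted effect of over 50% in size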
# ALOX12 inh – blocks human arachidonate 12S-lipoxygenase | P18054 | purified 12hLO, xylenol orange hydroperoxide absorbance | Potency, µM (titrated, usually from 108 µM), usual class: inhibitors | hit rate 1.1% among 580,000
#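 Hydroperoxide product was detected by ferrous iron/xylenol orange as the 573 to 405 nm absorbance ratio. Arachidonic acid at 40 uM (final) was turned over for 30 min at room temperature by 150 nM human 12hLO, pH 7.0 Hepes buffer, after 15 min compound preincubation.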
# DT40 TDP1 no CPT – qHTS for Inhibitors of human tyrosyl-DNA phosphodiesterase 1 (TDP1): qHTS in cells in absence of CPT. DT40 Tdp1-/- hTDP1 cells, no CPT, ATP luminescence, 48 h. Potency, µM (titrated, usually from 46.2 µM), usual class: inhibitors. hit rate 15% among 420,000; also: nearly all actives have a fitted effect of over 55% in size
#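 A cellular qHTS used chicken DT40 cells lacking endogenous Tdp1 but carrying stably transfected human TDP1. Compounds were applied without camptothecin, and cell growth kinetics were judged by ATP-dependent luminescence after ≥48 hr.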
# RORg inh – blocks mouse ROR gamma transcriptional activity | P51450 | Drosophila S2 Gal4-RORgamma UAS-luciferase reporter, 20 h | Potency, µM (titrated, usually from 53.6 µM), actives largely listed as inhibitors | hit rate 5.4% among 310,000 | AID 2551; also: nearly all actives have a fitted effect of over 60% in size
# Target sequence (P51450 whole entry, looked up, the tested form may be a part): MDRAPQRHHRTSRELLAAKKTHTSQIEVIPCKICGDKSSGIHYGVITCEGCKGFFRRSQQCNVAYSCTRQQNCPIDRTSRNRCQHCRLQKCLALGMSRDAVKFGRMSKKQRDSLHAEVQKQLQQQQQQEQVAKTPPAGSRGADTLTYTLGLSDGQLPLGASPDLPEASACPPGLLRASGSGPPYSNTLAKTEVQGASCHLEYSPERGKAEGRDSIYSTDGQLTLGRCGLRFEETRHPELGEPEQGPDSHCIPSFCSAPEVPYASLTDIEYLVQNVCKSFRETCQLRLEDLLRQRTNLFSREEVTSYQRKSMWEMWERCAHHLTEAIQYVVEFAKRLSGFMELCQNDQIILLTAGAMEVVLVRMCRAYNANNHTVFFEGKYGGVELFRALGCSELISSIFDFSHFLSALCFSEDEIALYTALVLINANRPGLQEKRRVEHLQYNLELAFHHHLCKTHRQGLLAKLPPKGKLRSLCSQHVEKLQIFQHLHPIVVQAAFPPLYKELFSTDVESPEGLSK
#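 Stable Schneider cell line, Gal4 DNA-binding domain fused to ROR gamma, UAS-luciferase. Cmpd 1 hr RT → CuSO4 700 uM final → 20 hr RT → luciferase reagent 10 min → luminescence.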
# ELG1 DNA repair – blocks ELG1-dependent DNA repair in HEK293T cells | hit rate 2.3% among 330,000 | HEK293T ELG1-luciferase reporter, luminescence, 16 h; DNA damage induced by 5-fluorouridine | Potency, µM (top dose mostly 46.1 µM), usual class: inhibitors; also: nearly all actives have a fitted effect of over 55% in size
#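 Overnight (16 hr) co-exposure of 2,000 cells/well to 5-fluorouridine and compound at 37 °C preceded detection. Luciferase was quantified via ONE-Glo luminescence; loss of signal denotes inhibition.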
# DT40 TDP1 CPT – DT40-hTDP1 cell growth loss with CPT. Potency, µM (doses to about 46.2 µM), hits mostly inhibitors. hit rate 12% among 420,000. chicken DT40 Tdp1-/-;hTDP1 cells + 20 nM CPT, ATP luminescence, 48 h; also: nearly all actives have a fitted effect of over 55% in size
#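 Cell growth measured by CellTiter-Glo luminescence after a minimum 48 h, 37 C compound exposure with 20 nM CPT in Tdp1-knockout DT40 cells stably expressing hTDP1, seeded 400/well; qHTS titration format.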
# Numbers stand for hits; n = inactive; u = inconclusive; x = no result shown; [ ] = another dose, or the depositor's remark. Calls follow the shape of the dose curve; as a rule, active = well fitted curve in the direction sought with a large enough effect; inconclusive = small, poorly fitted or top-dose-only effect, or another doubt; inactive = no such curve, though single readings can be large; an effect the other way counts as inactive or inconclusive.
SMILES,VP16 counter,ALOX12 inh,DT40 TDP1 no CPT,RORg inh,ELG1 DNA repair,DT40 TDP1 CPT
COc1ccc(-c2nc(CS(=O)CC(=O)NCc3ccc(Cl)cc3)c(C)o2)cc1 (centres undefined),n,n,u,8.91µM,n,u
Cc1ccccc1Nc1c(C)c(C)nc2ncnn12,n,n,20.6µM,u,u,16.4µM
O=C(Nc1cccc(S(=O)(=O)NCc2ccco2)c1)c1cc(-c2ccccc2)nc2ccccc12,n,u,23µM,n[10 µM],21µM,u
CCn1c(SCC(=O)Nc2ccccc2)nnc1-c1cccs1,n,n,n,n,n,n
Cc1cccc(NC(=O)CN(CC2CCCO2)C(=O)c2cc3ccccc3o2)c1C (centres undefined),x,n,u,x,n,u
COc1ccc(C(=O)N2CCCC(c3cc(C(=O)NCc4ccc(F)cc4)no3)C2)cc1 (centres undefined),x,n,u,x,x,14.6µM
O=C(Oc1ccc(Cl)c2cccnc12)c1ccco1,1.6µM,n,u,0.89µM,u,u
O=C(CCc1nc(-c2ccccc2)no1)NC1CCCN(CCCc2ccccc2)C1 (centres undefined),x,n,x,x,x,x
CN1CC(=O)N(C2CCCNCC2)Cc2c1ncnc2N1CCC(O)CC1 (centres undefined),x,n[6.33 µM],x,x,x,x
COC(=O)C(=O)C1=C(C)OC(N)=C(C#N)C1c1ccccc1 (centres undefined),x,n,x,x,x,x
COC/C=C/C1=CC2=CC(=O)C(C)(OC(=O)c3cnc4ccccc4n3)C(=O)C2=CN1CC1CC1 (centres undefined),x,x,u,x,x,n
Cc1ccc(C2CCCN2S(=O)(=O)c2ccccc2)cc1 (centres undefined),x,n,x,x,x,x
CCNC(=O)NC(=O)COC(=O)CCCc1c[nH]c2ccccc12,x,n,x,x,x,x
CCCN(C(=O)c1cc2c(Cl)nc3ccccc3c2s1)c1cccc(C)c1,x,n,25.9µM,x,x,20.6µM
Cc1ccc(OCc2nc3ccccc3n2CCOc2ccc(Cl)cc2)cc1,x,n,18µM,x,x,u
O=C(NCc1ccc(Cl)cc1Cl)Nc1ccccc1,x,n,u,x,x,u
CCC(C)NC(=O)Cn1c(=O)n(-c2ccc(OC)cc2)c(=O)c2ccc(C(=O)NCc3ccc(C)cc3)cc21 (centres undefined),n,n,n,n,n,n
COc1ccc(C(=O)NC(=S)Nc2ccccc2N2CCOCC2)cc1Br,6.3µM,16µM,18µM,6.3µM,u,u
CN(C(=O)CSc1cn(CC(=O)N2CCCCCC2)c2ccccc12)c1ccccc1,x,n,18.4µM,x,x,u
NCCCCCCNS(=O)(=O)c1cccc2ccccc12,n,n,14µM,n,x,16µM
CC(C(=O)N1CCc2onc(-c3ccc(C(F)(F)F)cc3)c2C1)N1CCCC1=O (centres undefined),x,n,x,x,x,x
CCOC(=O)c1c(C)[nH]c(-c2csc(C)n2)c1C,n,n,13µM,n,u,u
CC(=O)Nc1nonc1-c1nnc(SCC(=O)Nc2c(C)cccc2C)n1-c1ccccc1,x,n,n,x,x,u
O=C(c1nn2c(C(F)(F)F)cc(-c3cccs3)nc2c1Cl)N1CCCc2ccccc21,n,n,12µM,n,u,16µM
CCN1C(=O)[C@H]2[C@@H](c3ccc(-c4ccccc4)cc3)N[C@@](CC(C)C)(C(=O)OC)[C@H]2C1=O,x,u,18µM,x,n,26µM
SMILES,VP16 counter,ALOX12 inh,DT40 TDP1 no CPT,RORg inh,ELG1 DNA repair,DT40 TDP1 CPT
C=CC[C@@H](Cc1ccc(F)cc1)C(=O)OC[C@@H]1CCCN1C(=O)[C@H](CC=C)CC(=O)NCCO,x,n,u,x,n,u
CN(Cc1nc2ccccc2[nH]1)S(=O)(=O)c1ccc(Cl)cc1C(F)(F)F,x,n,x,x,x,x
C[C@H]1CCC(=O)N([C@H](CN=[N+]=[N-])Cc2ccccc2)CC1,n,n,u,n,n,n
CCOC(=O)c1c(-c2ccccc2)csc1NC(=O)CCN1CCOCC1,n,u,23µM,n,23µM,u
O=C(CNc1ccc2ccccc2c1)N/N=C/c1ccc([N+](=O)[O-])o1,u,n,21µM,n,n,15µM
CCCC(=O)N(Cc1cc(=O)[nH]c2ccccc12)c1cccc(C)c1,n,n,u,n,n,n
O=S(=O)(Nc1cc(O)cc2cccnc12)c1ccc(Br)s1,6.31µM,x,x,7.94µM,x,x
Cc1ccc(C)c(C(=O)c2sc(Nc3ccccc3)nc2N)c1,x,n,x,x,x,x
c1ccc2c(-c3ccncc3)c[nH]c2c1,n,n,n,n,20.6µM,n
CC(=O)N1CCC(N2CCC(N3C(=O)C4(CCCCC4)C3c3ccncc3)CC2)CC1 (centres undefined),x,n,x,x,x,x
CSc1nn(Cc2cccc(Cl)c2)c(N(C(C)=O)C(C)=O)c1S(=O)(=O)c1ccccc1,x,n,21µM,x,x,u
Cc1nn(C(C)C(=O)O)c(=O)c2c1sc1ccccc12 (centres undefined),n,n,n,n,u,n
CCC1CCc2c(sc(NC(=O)c3cccc4ccccc34)c2C#N)C1 (centres undefined),x,n,x,x,x,x
CCOC(=O)C1=C(CN2CCN(c3cc(C)ccc3C)CC2)NC(=O)NC1c1ccc(Cl)cc1 (centres undefined),x,n,16µM,x,x,u
COc1cc2ccccc2cc1C(=O)NC(=S)Nc1nnn(C)n1,1.1µM,n,16µM,1µM,n,23µM
CC(=O)Nc1ccc2c(c1)nc1n2[C@@H](CNC2CCOCC2)COC1,x,n,x,x,x,x
C=CCC[C@@H](Cc1ccc(F)cc1)C(=O)OC[C@@H]1CCCN1C(=O)[C@@H](CC=C)CC(=O)N[C@@H](CO)Cc1ccccc1,x,u,16.4µM,x,n,14.6µM
c1ccc(CSCc2cn3ccccc3n2)cc1,n,n,u,13µM,u,n
O=C(NC1CCCCC1)C(c1ccnc2ccccc12)n1c(=O)c(-c2ccccc2)nc2ccccc21 (centres undefined),x,n,13µM,x,x,10µM
CN(Cc1ccccc1)C(=O)c1ccc2c(c1)N(Cc1ccccc1Cl)C(=O)c1ccccc1S2,x,n,u,x,x,u
COc1cc(OC)cc(-c2nc(-c3ccccc3OC)no2)c1,n,n,u,n,n,u
CN(C)C(=O)c1cc(C(=O)c2ccccc2C(F)(F)F)c[nH]1,n,n,u,n,6.5µM,u
Nc1ncnc2c1ncn2[C@@H]1O[C@H](CNCc2ccc(OCC(=O)Nc3ccccn3)cc2)[C@@H](O)[C@H]1O,x,n,n,x,u,u
CN(C)C(=O)c1cc(C(=O)c2ccccc2F)c[nH]1,n,n,n,n,u,n
CC(=O)NCC(=O)NC1CCCc2c1cnn2-c1ccc(C(C)(C)C)cc1 (centres undefined),n,n,4.1µM,u,n,n
CC(C)c1ccccc1NC(=S)NN(Cc1ccccc1)c1ccccc1,u,u,u,2.24µM,n,u
CCN(CC)c1ccc(NC(=O)CCNS(=O)(=O)c2ccc3c(c2)CCC(=O)N3)c(C)c1,n,n,16µM,n,n,u
